Experimental findings from PubChem BioAssay (NCI) are described below.

About 83,000 compounds went through this panel and 20% of them were active in at least one assay; those are over-represented in the sample as a whole.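 How to read the values: 0–100, growth inhibition (40 = 60% inhibited); 0, no net growth; -100 to 0, cell death (-40 = 40% of starting cells died; -100 = all dead).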 A number with no mark means an inactive call. Calls of active or inactive are those of the source. Rule for the calls: active = growth percent below 10; inactive = the rest.

Test systems include SK-MEL-2 melanoma; EKVX NSCLC; SN12C renal; UO-31 renal; TK-10 renal; ACHN renal; CAKI-1 renal; A498 renal; CCRF-CEM leukemia; MOLT-4 leukemia; SR leukemia; RPMI-8226 leukemia; OVCAR-8 ovarian; OVCAR-5 ovarian; OVCAR-4 ovarian; SK-OV-3 ovarian; IGROV1 ovarian; OVCAR-3 ovarian; NCI/ADR-RES ovarian; HS 578T breast.
What all share (assay): NCI-60 one-dose screen, 48 h (100 = growth as untreated, 0 = no growth, -100 = all killed)
Common to all, as to conditions: 10 µM unless noted

For `N#Cc1c(-c2ccccc2)nc(SCC2CO2)nc1N1CCOCC1` (centres undefined), the growth in the experiment on SK-MEL-2 melanoma is 66.9%; in the experiment on EKVX NSCLC it was 78.4%; with SN12C renal, 69.9%; in the experiment with UO-31 renal, 29.5%; in the experiment on TK-10 renal, 68.6%; with ACHN renal, 59.2%. The growth in the experiment with CAKI-1 renal is 38.6%; in the experiment with A498 renal, -15.2% (active); in the experiment with CCRF-CEM leukemia, 96.6%; in the experiment on MOLT-4 leukemia, 68.6%; with SR leukemia, 72.5%; with RPMI-8226 leukemia, 47.9%. For the same compound, the growth in the experiment with OVCAR-8 ovarian is 81.8%; in the experiment with OVCAR-5 ovarian, 60.8%; with OVCAR-4 ovarian it was 71.1%; in the experiment with SK-OV-3 ovarian, 28.1%; with IGROV1 ovarian, 38.1%; in the experiment with OVCAR-3 ovarian it was 61.7%. Further, in the experiment on NCI/ADR-RES ovarian, the growth is 76.2%.
With `CNC1(C#N)CCN(Cc2ccccc2)CC1`, the growth in the experiment with SK-MEL-2 melanoma is 93.2%; in the experiment on EKVX NSCLC it was 90.2%; with SN12C renal it was 93.9%; in the experiment on UO-31 renal it was 80.9%; in the experiment with TK-10 renal, 272%; in the experiment on ACHN renal, 101%. Besides, the growth with CAKI-1 renal is 72.7%; in the experiment on A498 renal, 110%; with CCRF-CEM leukemia, 108%; in the experiment with MOLT-4 leukemia it was 170%; with SR leukemia, 132%; in the experiment with RPMI-8226 leukemia, 110%. Moreover, the growth in the experiment with OVCAR-8 ovarian was 113%; in the experiment with OVCAR-5 ovarian, 100%; in the experiment on OVCAR-4 ovarian, 103%; with SK-OV-3 ovarian it was 99.4%; with IGROV1 ovarian, 101%; in the experiment on OVCAR-3 ovarian, 99.9%. Moreover, the growth in the experiment on HS 578T breast was 104%; with NCI/ADR-RES ovarian it was 103%.
On to `CN(CCC(=O)/C(=C\c1ccccc1)c1ccc(Cl)cc1)Cc1ccccc1`, for which the growth is 58.4% in the experiment with SK-MEL-2 melanoma; 86.8% in the experiment with EKVX NSCLC; -9.91% (active) in the experiment with SN12C renal; -40.9% (active) in the experiment with UO-31 renal; 51.8% in the experiment on TK-10 renal; -43.3% (active) with ACHN renal. For the same compound, the growth in the experiment on CAKI-1 renal was 22.5%; in the experiment on A498 renal it was 46.1%; in the experiment with CCRF-CEM leukemia, -7.82% (active); in the experiment on MOLT-4 leukemia, 6.05% (active); in the experiment with SR leukemia, -1.56% (active); in the experiment on RPMI-8226 leukemia, -11.3% (active). Further, the growth with OVCAR-8 ovarian was 11.8%; in the experiment with OVCAR-5 ovarian it was 25.2%; in the experiment on OVCAR-4 ovarian, 89.7%; in the experiment with SK-OV-3 ovarian, 120%; in the experiment with IGROV1 ovarian, 14.4%; in the experiment with OVCAR-3 ovarian, 1.15% (active). The growth in the experiment with HS 578T breast is 28.9%; with NCI/ADR-RES ovarian it was 24%.
Regarding `C=C(C)[C@@H]1CC[C@@]2(C(=O)O)CC[C@]3(C)C(CCC4[C@@]5(C)CCC(OS(=O)(=O)c6ccccc6)C(C)(C)C5CC[C@]43C)C12` (some centres undefined), the growth in the experiment with SK-MEL-2 melanoma is 70.3%; in the experiment with EKVX NSCLC it was 25.4%; in the experiment with SN12C renal, 62.2%; in the experiment with UO-31 renal, 48.5%; in the experiment on TK-10 renal it was 59.8%; in the experiment on ACHN renal it was 49.7%. Moreover, the growth is -15.5% (active) with CAKI-1 renal; 84.2% in the experiment with A498 renal; 62.4% in the experiment on CCRF-CEM leukemia; 51.7% in the experiment with MOLT-4 leukemia; 56.7% with SR leukemia; 30.4% in the experiment on RPMI-8226 leukemia. The growth in the experiment with OVCAR-8 ovarian was 38.1%; in the experiment on OVCAR-5 ovarian it was 89.7%; in the experiment with OVCAR-4 ovarian, 54.7%; in the experiment with SK-OV-3 ovarian, 74.4%; in the experiment on IGROV1 ovarian, 93.7%; in the experiment with OVCAR-3 ovarian, 50.8%. Besides, the growth in the experiment on HS 578T breast was 67.5%; in the experiment on NCI/ADR-RES ovarian, 52.5%.
Regarding `CC(=O)c1sc(-c2ccccc2)cc1N`, the growth with SK-MEL-2 melanoma is 109%; with EKVX NSCLC, 44.4%; with SN12C renal, 96.1%; in the experiment with UO-31 renal, 88.6%; in the experiment with TK-10 renal, 101%; with ACHN renal it was 104%. Moreover, the growth was 92.9% in the experiment on CAKI-1 renal; 84.4% with A498 renal; 96.6% in the experiment with CCRF-CEM leukemia; 91.7% in the experiment with MOLT-4 leukemia; 88.4% in the experiment on SR leukemia; 98.1% with RPMI-8226 leukemia. Also, the growth with OVCAR-8 ovarian is 92.8%; in the experiment with OVCAR-5 ovarian, 100%; with OVCAR-4 ovarian, 94.2%; in the experiment with SK-OV-3 ovarian it was 89.6%; in the experiment on IGROV1 ovarian, 105%; in the experiment on OVCAR-3 ovarian it was 103%. In addition, the growth in the experiment on HS 578T breast is 89.1%; in the experiment on NCI/ADR-RES ovarian, 105%.
With `CSc1ccc(Cl)c(C(=O)Nc2sccc2C(N)=O)c1`, the growth with SK-MEL-2 melanoma is 92.7%; in the experiment on EKVX NSCLC, 108%; in the experiment with SN12C renal, 93.6%; with UO-31 renal it was 80.6%; in the experiment on TK-10 renal, 158%; with ACHN renal, 102%. Further, the growth in the experiment with CAKI-1 renal is 112%; in the experiment with A498 renal, 94.2%; in the experiment with CCRF-CEM leukemia, 94.1%; in the experiment on MOLT-4 leukemia, 125%; with SR leukemia, 104%; in the experiment on RPMI-8226 leukemia, 95.3%. Besides, the growth is 94.4% in the experiment on OVCAR-8 ovarian; 98.2% with OVCAR-5 ovarian; 83.5% with OVCAR-4 ovarian; 115% in the experiment on SK-OV-3 ovarian; 105% in the experiment with IGROV1 ovarian; 100% in the experiment with OVCAR-3 ovarian. In addition, the growth was 99.4% with HS 578T breast and 99% in the experiment with NCI/ADR-RES ovarian.
As to `COc1cc(-c2ncn(/C=C\c3nnco3)n2)cc(C(F)(F)F)c1`, the growth in the experiment on SK-MEL-2 melanoma is -6.5% (active); in the experiment on EKVX NSCLC, 61.5%; in the experiment with SN12C renal, 33.6%; in the experiment on UO-31 renal, 18.3%; in the experiment with TK-10 renal it was 34%; in the experiment with ACHN renal, 27.7%. Moreover, the growth was 26.1% in the experiment with CAKI-1 renal; -33.9% (active) in the experiment with A498 renal; 13.6% with CCRF-CEM leukemia; 1.86% (active) in the experiment with MOLT-4 leukemia; 6.43% (active) in the experiment on SR leukemia; 76.4% in the experiment on RPMI-8226 leukemia. Moreover, the growth with OVCAR-8 ovarian is 19.8%; in the experiment with OVCAR-5 ovarian, 37.9%; with OVCAR-4 ovarian, 15.4%; in the experiment with SK-OV-3 ovarian, 38.9%; with IGROV1 ovarian, 22.3%; in the experiment on OVCAR-3 ovarian, -20.8% (active). In addition, the growth is 19.3% in the experiment with HS 578T breast and 27.1% in the experiment with NCI/ADR-RES ovarian.
For the compound `COc1cc(-c2ccc(N=Nc3c(O)c(C(=O)Nc4ccccc4OC)cc4ccccc34)c(OC)c2)ccc1N=Nc1c(O)c(C(=O)Nc2ccccc2OC)cc2ccccc12`, the growth with SK-MEL-2 melanoma is 101%; with EKVX NSCLC, 96.4%; in the experiment with SN12C renal, 98.6%; with UO-31 renal it was 78.7%; in the experiment on TK-10 renal it was 110%; with ACHN renal it was 90.7%. Moreover, the growth in the experiment with CAKI-1 renal is 83.8%; with A498 renal, 78%; with CCRF-CEM leukemia, 9.35% (active); in the experiment on MOLT-4 leukemia it was 93.8%; in the experiment with SR leukemia, 41.8%; in the experiment with RPMI-8226 leukemia, 97.2%. Besides, the growth with OVCAR-8 ovarian is 99.3%; in the experiment with OVCAR-5 ovarian, 99.6%; with OVCAR-4 ovarian, 98.9%; in the experiment on SK-OV-3 ovarian, 103%; in the experiment with IGROV1 ovarian it was 88.3%; in the experiment with OVCAR-3 ovarian, 99.3%. The growth in the experiment on HS 578T breast was 84.8%; in the experiment with NCI/ADR-RES ovarian it was 96.4%.
